Laboratory results published in PubChem BioAssay (Tox21).
Several values for one entry are separate records, joined by “and”; a condition that tells them apart may be missing. Equal entries are not always repeated. Records with an inconclusive call do not appear. Activity calls are given as the source filed them. Unless noted, calls follow the shape of the dose curve; as a rule, active = well fitted curve in the direction sought with a large enough effect in the repeat runs; inconclusive = weak or mixed curves; inactive = no such curve, though single readings can be large; an effect the other way counts as inactive or inconclusive.

Columns and labels:
[1] = qHTS assay for small molecule agonists of the p53 signaling pathway (AID 651631; calls by dose curve; also: nearly all actives have a fitted effect of over 15% in size; also: potency is read from the fitted curve at half-maximal effect)
Summary of the method: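 We treat p53RE-bla HCT-116 cells with compounds for 16 h at 37 °C, add LiveBLAzer B/G FRET substrate for 2 h at room temperature, and measure fluorescence intensity.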

[2] = qHTS assay for small molecules that induce genotoxicity in human embryonic kidney cells expressing luciferase-tagged ATAD5 (AID 651632); also: nearly all actives have a fitted effect of over 15% in size
Summary of the method: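 HEK293T cells carrying a luciferase reporter tagged to ATAD5 were exposed to compound or DMSO vehicle for 16 hr at 37C, 5% CO2. Amplite was added, and after 30 min at room temperature luciferase activity was read as a marker of ATAD5 induction.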

[3] = qHTS assay for small molecule agonists of the p53 signaling pathway - cell viability (AID 651633; calls by dose curve;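 also: p53RE-bla HCT reporter cells with a stable beta-lactamase p53 reporter; series mostly up to about 83 µM; nearly all actives have a fitted effect of over 30% in size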)
Summary of the method: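 Viability counter-read: CellTiter-Glo luminescence (30 min, room temperature) in the same p53RE-bla plates. These plates had been exposed to compounds for 16 h at 37 C.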

[4] = qHTS assay for small molecules that induce genotoxicity in human embryonic kidney cells expressing luciferase-tagged ATAD5 - cell viability (AID 651634; calls by dose curve; also: nearly all actives have a fitted effect of over 25% in size)
Summary of the method: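 HEK293T cells expressing luciferase-tagged ATAD5 were exposed to compound or DMSO for 15.5 hr at 37C, 5% CO2. Viability was then read as live-cell protease activity by CellTiter-Fluor fluorescence after 30 min at 37C.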

[5] = qHTS assay for small molecule disruptors of the mitochondrial membrane potential - cell viability (AID 720634; calls by dose curve;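 also: human HepG2 liver cancer cells; series mostly up to about 83 µM; nearly all actives have a fitted effect of over 20% in size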)
Summary of the method: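 HepG2 cells seeded overnight at 37 C, then exposed to compound or DMSO for 1 hr at 37 C, 5% CO2. m-MPI dye added, then CellTiter-Glo for 30 min at room temperature; viability read as ATP luminescence.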

[6] = qHTS assay for small molecule disruptors of the mitochondrial membrane potential (AID 720635)
Summary of the method: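 Mitochondrial membrane potential tracked with Mito-MPS dye, red aggregates (ex 540/em 590 nm) against green monomers (ex 490/em 535 nm). Compound treatment 1 hr at 37C, dye 30 min in HepG2.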

[7] = qHTS assay to test for compound auto fluorescence at 590 nm (red) in HepG2 cells (AID 720674)
Summary of the method: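 Red autofluorescence (Ex/Em 540/590 nm, Rose Bengal sodium equivalents) was measured in HepG2 cells, 2,000 per well in MEM plus 10% FBS, plated overnight at 37 C. Readings were taken 1 hr after adding 23 nL compound or DMSO, at 37 C and 5% CO2.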

[8] = qHTS assay to test for compound auto fluorescence at 535 nm (green) in HepG2 cells (AID 720675)
[9] = qHTS assay to test for compound auto fluorescence at 460 nm (blue) in HEK293 cells (AID 720678)
Summary of the method: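 Blue read-out at excitation 405 nm and emission 460 nm follows overnight compound exposure of HEK293 cells at 37C in 5% CO2. Activity is given as auto fluorescence equivalency to triamterene.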

[10] = qHTS assay to test for compound auto fluorescence at 590 nm (red) in HEK293 cells (AID 720679)
Summary of the method: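 Red channel, Ex/Em 540/590nm; signal expressed as equivalency to Rose Bengal sodium. HEK293, 2,000 cells/well, 10% dialyzed FBS; 23 nL compound pinned after 4-5 hr attachment; overnight 37C/5% CO2 before reading.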

[11] = qHTS assay to test for compound auto fluorescence at 535 nm (green) in HEK293 cells (AID 720680)
[12] = qHTS assay to test for compound auto fluorescence at 460 nm (blue) in HEK293 cell free culture (AID 720681)
Summary of the method: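 Blue fluorescence (Ex 405/Em 460 nm, triamterene-equivalent) was read immediately after pin transfer of compound or DMSO into medium (DMEM, 10% FBS) without cells.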

[13] = qHTS assay to test for compound auto fluorescence at 535 nm (green) in HEK293 cell free culture (AID 720682)
Summary of the method: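 Green-channel intensity (Ex/Em 485/535 nm) was recorded from compound-treated wells containing only DMEM with 10% FBS. Fluorescein provided the equivalency standard.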

[14] = qHTS assay to test for compound auto fluorescence at 590 nm (red) in HEK293 cell free culture (AID 720683)
Summary of the method: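 Red-channel autofluorescence of compounds in culture medium (DMEM, 10% FBS), no cells, measured at 540/590 nm. Rose Bengal sodium is the reference fluorophore for equivalence.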

[15] = qHTS assay to test for compound auto fluorescence at 590 nm (red) in HepG2 cell free culture (AID 720684)
Summary of the method: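 Plate contents were MEM with 10% FBS plus test compound or DMSO, no cells. Fluorescence was recorded with 540 nm excitation and 590 nm emission.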

[16] = qHTS assay to test for compound auto fluorescence at 460 nm (blue) in HepG2 cell free culture (AID 720685)
Summary of the method: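 Compound (23 nL) or DMSO pinned into cell-free MEM with 10% FBS; blue fluorescence read at 405/460 nm excitation/emission, expressed as auto-fluorescence equivalency to triamterene.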

[17] = qHTS assay to test for compound auto fluorescence at 535 nm (green) in HepG2 cell free culture (AID 720686)
[18] = qHTS assay to test for compound auto fluorescence at 460 nm (blue) in HepG2 cells (AID 720687)
Summary of the method: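 Blue-channel autofluorescence (Ex/Em 405/460 nm, triamterene-equivalent) was measured after 1 hr compound exposure at 37 C, 5% CO2. Cells were HepG2, plated overnight at 37 C in MEM plus 10% FBS.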

[19] = target: Glucocorticoid receptor (Homo sapiens) (UniProt P04150); test: qHTS assay to identify small molecule agonists of the glucocorticoid receptor (GR) signaling pathway (AID 720691; active = well fitted activation curve with a large enough effect in the signal ratio in the repeat runs, not every such curve was filed as active; the % refers to the signal ratio)
Summary of the method: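 GR-bla HeLa cells (beta-lactamase reporter under glucocorticoid response element) were plated 4 h at 37 C/5% CO2, given compounds in DMSO, and incubated 18 h at 37 C. LiveBLAzer B/G FRET substrate was added for 2 h at room temperature, then fluorescence intensity read.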

[20] = target: Glucocorticoid receptor (Homo sapiens) (UniProt P04150); test: qHTS assay to identify small molecule antagonists of the glucocorticoid receptor (GR) signaling pathway (AID 720692; active = well fitted inhibition curve with a large enough effect in the signal ratio in the repeat runs, not every such curve was filed as active; the % refers to the signal ratio)
Summary of the method: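 GR-bla HeLa cells (beta-lactamase reporter under glucocorticoid response element) were pre-plated 4 h at 37 C, treated with compounds plus 5 nM dexamethasone (final) for 18 h, then read by LiveBLAzer B/G FRET fluorescence after 2 h.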

Measured: Potency

Sequence of Glucocorticoid receptor (Homo sapiens) (P04150 whole entry, looked up): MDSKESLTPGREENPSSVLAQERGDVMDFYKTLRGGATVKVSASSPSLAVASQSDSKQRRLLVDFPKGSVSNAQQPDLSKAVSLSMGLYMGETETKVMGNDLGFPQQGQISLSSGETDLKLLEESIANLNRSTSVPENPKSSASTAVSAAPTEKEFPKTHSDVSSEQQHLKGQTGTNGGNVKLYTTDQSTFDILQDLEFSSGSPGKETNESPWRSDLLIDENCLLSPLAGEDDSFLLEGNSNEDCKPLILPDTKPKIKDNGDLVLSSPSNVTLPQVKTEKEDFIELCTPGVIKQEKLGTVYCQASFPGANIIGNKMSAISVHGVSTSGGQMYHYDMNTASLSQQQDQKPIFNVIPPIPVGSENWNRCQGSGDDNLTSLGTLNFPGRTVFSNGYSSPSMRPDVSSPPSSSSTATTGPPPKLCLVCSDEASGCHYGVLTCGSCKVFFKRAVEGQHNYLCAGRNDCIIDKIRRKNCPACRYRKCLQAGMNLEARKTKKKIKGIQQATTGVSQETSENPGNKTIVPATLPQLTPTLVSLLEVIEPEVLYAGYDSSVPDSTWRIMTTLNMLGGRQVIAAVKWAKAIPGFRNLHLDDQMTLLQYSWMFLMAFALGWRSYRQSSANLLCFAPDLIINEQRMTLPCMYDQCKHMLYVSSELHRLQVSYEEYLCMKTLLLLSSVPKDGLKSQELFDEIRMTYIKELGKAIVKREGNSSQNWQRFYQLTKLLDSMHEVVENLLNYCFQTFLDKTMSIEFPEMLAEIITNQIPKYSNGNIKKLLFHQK

Nc1cccc2c(=O)[nH][nH]c(=O)c12
inactive: all assays above

O=C(O)c1ccccc1-n1cc(C(=O)O)c(=O)c2cc(Nc3c(F)cc(F)cc3Cl)c(Cl)cc21
not listed: [18] | [19]
inactive: all other assays above

C1CCN(CN2CCCCC2)CC1
not listed: [9] | [16] | [19] | [20]
inactive: all other assays above

CCCCCCCCCCCC(=O)OCC
not listed: [16] | [19] | [20]
inactive: all other assays above

Cc1cc(C)c(C)c(O)c1
not listed: [6] | [18] | [19] | [20]
inactive: all other assays above

CCOC(OCC)OCC
not listed: [18]
inactive: all other assays above

C/C(=C(\CCO)SS/C(CCO)=C(\C)N(C=O)Cc1cnc(C)nc1N)N(C=O)Cc1cnc(C)nc1N
not listed: [20]
inactive: all other assays above

O=C(O)c1cc(C(=O)O)cc([N+](=O)[O-])c1
not listed: [16]
inactive: all other assays above

CC(O)C(C)O (stereo not drawn)
not listed: [7] | [18]
inactive: all other assays above

Nc1nc(Cl)nc2c1ncn2[C@H]1C[C@H](O)[C@@H](CO)O1
active: [1] 841 nM and 341 nM
not listed: [19] | [20]
inactive: all other assays above

CCOc1ccc(NC(C)=O)cc1N
not listed: [6] | [19] | [20]
inactive: all other assays above

CC1(C)C(=O)NC(=O)N1CO
not listed: [18]
inactive: all other assays above

C[Si](C)(C)O[Si](C)(C)O[Si](C)(C)C
not listed: [6] | [19] | [20]
inactive: all other assays above

CNc1ccccc1
not listed: [9] | [20]
inactive: all other assays above

CCC(CC)C(=O)O
not listed: [16]
inactive: all other assays above

CC(C)NC(=O)c1ccccc1N
not listed: [19] | [20]
inactive: all other assays above
